Assay results reported in the supplement of paper PMC10849652.
Targets with a hit are over-represented here; the source holds about 7,900 in all. About 0.6% of all pairs of compound and target were hits. Values without a mark were called inactive.

Key:
Assay in all cases: log2 fold change, soluble protein after heating vs DMSO (PISA); higher = thermal stabilisation; K562 cells, 10 uM, 30 min; active = over 0.2 and 3.5 SD of the protein, either way, in both replicates (recomputed)
[1] = compound: CC[C@@H]1C(=O)N(C)c2cnc(Nc3ccc(C(=O)NC4CCN(C)CC4)cc3OC)nc2N1C1CCCC1
How it was run: (§1)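 Quantification of soluble protein used TMTpro 16plex LC-MS/MS, with channel sums equalised. Samples were the supernatant after 21,000xg for 90 min of pooled aliquots from K562 cells (2×10^6 cells/mL) treated with 10 μM compound for 30 min, heated for 3 min over 48°C-58°C, and extracted in PBS with 0.5% NP-40 at 4°C. Values, from duplicates, describe thermal stability against control samples on a log2 fold-change scale.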

volasertib = compound: CC[C@@H]1C(=O)N(C)c2cnc(Nc3ccc(C(=O)N[C@H]4CC[C@H](N5CCN(CC6CC6)CC5)CC4)cc3OC)nc2N1C(C)C [volasertib]
How it was run: as §1

[2] = compound: CC[C@H](C)N1C=C(C2=C(C=C(C=C21)C3=CN=C(C=C3)N4CCNCC4)C(=O)NCC5=C(C=C(NC5=O)C)C)C
How it was run: as §1

epoxomicin = compound: CC[C@H](C)[C@@H](C(=O)N[C@@H]([C@@H](C)O)C(=O)N[C@@H](CC(C)C)C(=O)[C@]1(CO1)C)NC(=O)[C@H]([C@@H](C)CC)N(C)C(=O)C [epoxomicin]
How it was run: as §1

[3] = compound: CCn1c(C(=O)N(C2CC2)C2CC2)cc2c3c(ncn3C)c(Nc3cc(C)n(C)n3)nc21
How it was run: as §1

[4] = compound: CCn1cc(-c2ccnc3[nH]c(-c4cccc(CN(C)C)c4)cc23)c(-c2ccc(NC(=O)N(C)C)cc2)n1
How it was run: as §1

[5] = compound: CN(C)CC(=O)Nc1ccc2[nH]c(=O)c3ccccc3c2c1
How it was run: as §1

rosiglitazone = compound: CN(CCOC1=CC=C(C=C1)C[C@H]2C(=O)NC(=O)S2)C3=CC=CC=N3 (racemic) [rosiglitazone]
How it was run: as §1

[6] = compound: CN1C2=C(C3=C1C(=O)N(N=C3)CC4=CC(=CC=C4)N)SC(=C2)S(=O)C
How it was run: as §1

[7] = compound: CN1CCC(CNc2ccc3ncc(-c4cccc(OC(F)(F)F)c4)n3n2)CC1
How it was run: as §1

UniProt Q9Y6Y8, sequence (Q9Y6Y8 whole entry, looked up): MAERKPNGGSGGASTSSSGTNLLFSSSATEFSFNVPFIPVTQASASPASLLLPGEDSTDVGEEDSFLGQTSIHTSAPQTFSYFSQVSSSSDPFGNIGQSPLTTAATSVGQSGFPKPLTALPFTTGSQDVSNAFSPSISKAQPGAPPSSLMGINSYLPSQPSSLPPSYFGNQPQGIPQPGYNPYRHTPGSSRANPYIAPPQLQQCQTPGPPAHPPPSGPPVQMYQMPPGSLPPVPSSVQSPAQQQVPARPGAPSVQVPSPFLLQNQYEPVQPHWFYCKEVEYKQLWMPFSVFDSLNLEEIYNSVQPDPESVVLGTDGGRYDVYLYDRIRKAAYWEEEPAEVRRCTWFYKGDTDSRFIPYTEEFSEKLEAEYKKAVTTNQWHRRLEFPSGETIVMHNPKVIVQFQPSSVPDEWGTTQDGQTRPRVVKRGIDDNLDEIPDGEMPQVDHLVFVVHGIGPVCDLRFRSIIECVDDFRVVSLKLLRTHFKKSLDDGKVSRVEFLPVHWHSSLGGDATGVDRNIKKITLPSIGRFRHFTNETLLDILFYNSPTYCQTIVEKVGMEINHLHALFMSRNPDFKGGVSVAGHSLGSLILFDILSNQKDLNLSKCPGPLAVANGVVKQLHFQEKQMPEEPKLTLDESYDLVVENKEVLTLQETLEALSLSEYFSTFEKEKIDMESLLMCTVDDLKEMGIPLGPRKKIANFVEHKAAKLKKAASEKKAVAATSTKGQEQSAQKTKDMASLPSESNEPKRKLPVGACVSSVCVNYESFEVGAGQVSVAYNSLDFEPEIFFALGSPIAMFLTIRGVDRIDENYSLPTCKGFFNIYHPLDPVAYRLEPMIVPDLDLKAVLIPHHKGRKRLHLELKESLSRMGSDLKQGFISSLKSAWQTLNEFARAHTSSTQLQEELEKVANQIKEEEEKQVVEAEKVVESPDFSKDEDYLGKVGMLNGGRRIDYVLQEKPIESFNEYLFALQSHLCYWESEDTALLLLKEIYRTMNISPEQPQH
UniProt O95470, sequence (O95470 whole entry, looked up): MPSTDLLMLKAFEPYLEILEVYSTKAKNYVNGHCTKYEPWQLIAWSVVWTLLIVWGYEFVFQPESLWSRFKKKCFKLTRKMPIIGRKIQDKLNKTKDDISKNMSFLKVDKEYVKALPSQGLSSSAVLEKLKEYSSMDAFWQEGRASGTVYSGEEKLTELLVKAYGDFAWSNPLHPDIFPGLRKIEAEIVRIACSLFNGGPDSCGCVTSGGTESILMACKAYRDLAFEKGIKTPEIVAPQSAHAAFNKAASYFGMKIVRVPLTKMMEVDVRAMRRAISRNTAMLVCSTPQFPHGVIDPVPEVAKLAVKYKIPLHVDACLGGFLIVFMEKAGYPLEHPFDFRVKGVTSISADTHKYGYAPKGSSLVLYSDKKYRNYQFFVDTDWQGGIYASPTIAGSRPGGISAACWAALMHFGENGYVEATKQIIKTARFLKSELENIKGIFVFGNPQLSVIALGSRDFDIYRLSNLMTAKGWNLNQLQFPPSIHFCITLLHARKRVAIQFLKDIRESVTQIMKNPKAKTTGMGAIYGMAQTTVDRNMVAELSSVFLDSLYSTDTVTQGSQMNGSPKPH
UniProt O95059, sequence (O95059 whole entry, looked up): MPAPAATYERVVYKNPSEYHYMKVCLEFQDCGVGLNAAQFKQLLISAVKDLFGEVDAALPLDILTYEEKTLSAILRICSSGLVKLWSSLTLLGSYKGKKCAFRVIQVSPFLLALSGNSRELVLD
UniProt P40938, sequence (P40938 whole entry, looked up): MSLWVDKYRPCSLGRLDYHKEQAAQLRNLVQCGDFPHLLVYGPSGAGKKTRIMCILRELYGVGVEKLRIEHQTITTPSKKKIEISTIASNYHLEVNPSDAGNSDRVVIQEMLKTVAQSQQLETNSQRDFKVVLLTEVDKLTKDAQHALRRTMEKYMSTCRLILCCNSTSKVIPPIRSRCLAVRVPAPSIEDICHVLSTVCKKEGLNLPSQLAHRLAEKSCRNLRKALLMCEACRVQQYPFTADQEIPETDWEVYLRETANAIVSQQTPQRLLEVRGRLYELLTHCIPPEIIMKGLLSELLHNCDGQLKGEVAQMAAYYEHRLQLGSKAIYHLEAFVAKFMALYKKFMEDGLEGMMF
UniProt Q9NTZ6, sequence (Q9NTZ6 whole entry, looked up): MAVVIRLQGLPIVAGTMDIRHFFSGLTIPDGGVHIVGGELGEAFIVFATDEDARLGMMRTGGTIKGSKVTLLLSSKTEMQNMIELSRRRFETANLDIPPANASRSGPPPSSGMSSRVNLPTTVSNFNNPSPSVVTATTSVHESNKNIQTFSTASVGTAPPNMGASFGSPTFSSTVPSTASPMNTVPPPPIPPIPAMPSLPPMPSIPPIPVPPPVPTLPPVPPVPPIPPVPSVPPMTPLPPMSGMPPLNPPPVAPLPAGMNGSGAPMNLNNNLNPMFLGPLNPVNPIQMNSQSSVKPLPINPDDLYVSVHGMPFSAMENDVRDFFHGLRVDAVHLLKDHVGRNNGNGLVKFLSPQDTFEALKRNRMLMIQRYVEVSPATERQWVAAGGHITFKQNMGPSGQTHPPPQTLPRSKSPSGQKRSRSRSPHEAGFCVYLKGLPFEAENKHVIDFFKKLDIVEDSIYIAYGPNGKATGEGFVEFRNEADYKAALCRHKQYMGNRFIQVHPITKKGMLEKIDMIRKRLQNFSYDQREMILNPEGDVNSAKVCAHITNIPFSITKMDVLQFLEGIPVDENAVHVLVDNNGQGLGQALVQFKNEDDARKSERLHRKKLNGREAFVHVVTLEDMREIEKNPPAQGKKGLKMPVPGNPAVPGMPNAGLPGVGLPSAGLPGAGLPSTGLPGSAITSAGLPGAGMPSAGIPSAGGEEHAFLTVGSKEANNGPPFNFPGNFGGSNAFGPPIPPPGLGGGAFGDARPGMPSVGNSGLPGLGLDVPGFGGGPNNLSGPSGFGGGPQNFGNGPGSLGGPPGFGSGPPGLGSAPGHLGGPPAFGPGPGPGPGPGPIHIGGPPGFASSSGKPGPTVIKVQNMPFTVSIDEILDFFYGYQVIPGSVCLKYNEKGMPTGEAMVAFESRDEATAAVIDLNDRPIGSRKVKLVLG
UniProt Q15349, sequence (Q15349 whole entry, looked up): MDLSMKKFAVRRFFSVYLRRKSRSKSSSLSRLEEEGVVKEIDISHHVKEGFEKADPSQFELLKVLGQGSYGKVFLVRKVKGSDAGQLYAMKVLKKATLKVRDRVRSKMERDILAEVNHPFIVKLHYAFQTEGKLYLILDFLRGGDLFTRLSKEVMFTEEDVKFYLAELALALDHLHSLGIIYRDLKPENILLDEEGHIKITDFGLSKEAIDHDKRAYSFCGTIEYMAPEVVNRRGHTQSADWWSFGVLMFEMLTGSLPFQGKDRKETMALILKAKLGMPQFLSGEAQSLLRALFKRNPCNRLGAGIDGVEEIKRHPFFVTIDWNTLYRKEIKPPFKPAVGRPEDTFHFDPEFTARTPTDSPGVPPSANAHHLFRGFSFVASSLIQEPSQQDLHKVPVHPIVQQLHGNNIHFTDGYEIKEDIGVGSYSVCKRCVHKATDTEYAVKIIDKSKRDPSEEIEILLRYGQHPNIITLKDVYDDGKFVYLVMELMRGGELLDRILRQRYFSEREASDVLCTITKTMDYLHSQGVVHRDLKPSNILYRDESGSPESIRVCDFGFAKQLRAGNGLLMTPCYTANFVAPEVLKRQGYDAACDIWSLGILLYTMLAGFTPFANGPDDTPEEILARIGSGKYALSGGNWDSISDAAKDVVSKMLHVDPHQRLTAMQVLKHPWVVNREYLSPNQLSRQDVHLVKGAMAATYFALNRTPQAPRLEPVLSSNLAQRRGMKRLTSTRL
UniProt Q5T8P6, sequence (Q5T8P6 whole entry, looked up): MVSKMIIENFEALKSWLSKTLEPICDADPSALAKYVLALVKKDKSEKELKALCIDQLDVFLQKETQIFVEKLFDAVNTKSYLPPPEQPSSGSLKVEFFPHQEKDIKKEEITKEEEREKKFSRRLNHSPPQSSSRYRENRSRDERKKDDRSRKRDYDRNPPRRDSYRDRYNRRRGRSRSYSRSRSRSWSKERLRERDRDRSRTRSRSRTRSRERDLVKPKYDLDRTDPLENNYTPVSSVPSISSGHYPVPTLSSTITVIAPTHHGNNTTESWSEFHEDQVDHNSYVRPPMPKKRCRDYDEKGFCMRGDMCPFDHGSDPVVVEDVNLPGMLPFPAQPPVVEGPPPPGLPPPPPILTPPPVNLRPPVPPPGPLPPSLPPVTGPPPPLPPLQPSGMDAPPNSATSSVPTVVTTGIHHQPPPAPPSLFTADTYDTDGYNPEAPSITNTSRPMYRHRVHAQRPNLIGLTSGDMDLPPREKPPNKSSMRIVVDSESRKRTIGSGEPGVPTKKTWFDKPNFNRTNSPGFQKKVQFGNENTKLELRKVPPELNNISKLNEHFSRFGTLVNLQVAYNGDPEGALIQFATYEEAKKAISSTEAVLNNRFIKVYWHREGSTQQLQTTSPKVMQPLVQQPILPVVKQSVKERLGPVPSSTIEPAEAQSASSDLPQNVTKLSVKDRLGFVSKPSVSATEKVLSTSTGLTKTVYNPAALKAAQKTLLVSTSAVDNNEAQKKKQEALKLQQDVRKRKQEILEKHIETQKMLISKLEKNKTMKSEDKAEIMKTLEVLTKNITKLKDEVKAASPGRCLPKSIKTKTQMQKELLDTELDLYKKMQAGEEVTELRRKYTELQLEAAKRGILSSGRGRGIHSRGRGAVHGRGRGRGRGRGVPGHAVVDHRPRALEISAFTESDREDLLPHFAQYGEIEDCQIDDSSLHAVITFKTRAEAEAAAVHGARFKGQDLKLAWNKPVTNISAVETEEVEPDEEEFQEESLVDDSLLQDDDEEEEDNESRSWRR
UniProt Q9BWJ5, sequence (Q9BWJ5 whole entry, looked up): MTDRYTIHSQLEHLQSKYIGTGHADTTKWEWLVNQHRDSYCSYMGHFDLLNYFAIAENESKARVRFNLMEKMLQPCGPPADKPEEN
UniProt O43665, sequence (O43665 whole entry, looked up): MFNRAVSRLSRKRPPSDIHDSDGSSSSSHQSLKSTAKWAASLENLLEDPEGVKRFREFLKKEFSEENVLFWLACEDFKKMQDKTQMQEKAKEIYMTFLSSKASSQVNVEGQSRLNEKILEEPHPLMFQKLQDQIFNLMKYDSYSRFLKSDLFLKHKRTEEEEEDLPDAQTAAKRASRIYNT

Row | Target | log2 fold change [1] | log2 fold change (volasertib) | log2 fold change [2] | log2 fold change (epoxomicin) | log2 fold change [3] | log2 fold change [4] | log2 fold change [5] | log2 fold change (rosiglitazone) | log2 fold change [6] | log2 fold change [7]
1 | RB1CC1 (UniProt Q8TDY2) | 0.051 | -0.022 | -0.086 | 0.063 | -0.118 | -0.07 | -0.077 | 0.01 | 0.047 | -0.116
2 | RPP25L (UniProt Q8N5L8) | 0.144 | 0.115 | -0.042 | -0.04 | -0.052 | 0.059 | -0.074 | -0.093 | 0.061 | 0.058
3 | RAB9A (UniProt P51151) | -0.061 | -0.024 | -0.001 | 0.064 | -0.003 | 0.004 | 0.034 | 0 | -0.034 | -0.252 (active)
4 | RPS20 isoform 2 (UniProt P60866) | 0.114 | 0.31 | -0.009 | -0.103 | -0.02 | 0.065 | -0.03 | -0.037 | 0.091 | 0.063
5 | SH3GL1 (UniProt Q99961) | -0.137 | -0.459 (active) | 0.082 | 0.008 | -0.077 | -0.028 | 0.091 | 0.062 | -0.006 | -0.196
6 | SIRT2 (UniProt Q8IXJ6) | 0.077 | 0.624 (active) | 0.043 | -0.015 | -0.017 | -0.038 | 0.009 | 0.033 | -0.041 | -0.025
7 | SHROOM2 (UniProt Q13796) | 0.027 | 0.068 | -0.243 | -0.136 | -0.203 | -0.072 | -0.021 | 0.058 | -0.103 | -0.094
8 | RPP14 (UniProt O95059) | 0.079 | 0.07 | -0.048 | -0.06 | 0.013 | 0.08 | -0.04 | -0.021 | -0.076 | 0.244 (active)
9 | RBM33 (UniProt Q96EV2) | -0.101 | -0.105 | 0.035 | 0.022 | 0.012 | -0.005 | -0.025 | -0.024 | 0.023 | 0.004
10 | RBM26 isoform 2 (UniProt Q5T8P6) | -0.207 | -0.299 | 0.151 | 0.098 | -0.061 | -0.069 | 0.072 | 0.094 | -0.011 | -0.177
11 | RAVER1 (UniProt E9PAU2) | -0.222 | -1.93 (active) | 0.13 | 0.147 | -0.058 | -0.006 | 0.174 | 0.056 | -0.007 | -0.375
12 | RRP9 (UniProt O43818) | 0.09 | 0.148 | -0.049 | -0.107 | -0.017 | 0.136 | -0.113 | -0.129 | 0.039 | 0.236
13 | SCPEP1 (UniProt Q9HB40) | -0.608 (active) | -1.44 (active) | -0.022 | 0.044 | 0.011 | -0.095 | -0.001 | 0.019 | 0.019 | -0.846 (active)
14 | SGPL1 (UniProt O95470) | 0 | -0.04 | -0.002 | -0.066 | 0.01 | 0.009 | -0.023 | -0.061 | 0.047 | 0.189
15 | SLBP (UniProt Q14493) | -0.052 | -0.034 | 0.013 | 0.127 | -0.03 | 0 | -0.003 | -0.048 | 0.113 | -0.291 (active)
16 | RBM12 (UniProt Q9NTZ6) | -0.181 | -0.437 (active) | 0.114 | 0.087 | -0.08 | -0.049 | 0.053 | 0.087 | -0.033 | -0.139
17 | REEP4 (UniProt Q9H6H4) | -0.023 | -0.043 | -0.011 | -0.08 | 0.024 | 0.051 | -0.015 | -0.033 | 0.079 | -0.134
18 | RBM4 (UniProt Q9BWF3) | -0.043 | -0.3 (active) | 0.057 | -0.018 | -0.079 | 0.059 | -0.024 | -0.034 | 0.129 | -0.091
19 | RABGGTA (UniProt Q92696) | 0.029 | -0.087 | -0.013 | 0.021 | -0.032 | -0.051 | -0.015 | 0.054 | -0.111 | -0.023
20 | RFC3 (UniProt P40938) | -0.008 | -0.052 | 0.047 | 0.042 | 0.001 | -0.081 | 0.038 | 0.05 | -0.096 | -0.008
21 | RBM22 (UniProt Q9NW64) | -0.027 | -0.3 (active) | 0.002 | -0.009 | -0.018 | 0.061 | -0.058 | 0.005 | 0.011 | -0.003
22 | SF3B5 (UniProt Q9BWJ5) | 0.089 | -0.14 | -0.057 | 0.426 (active) | 0.042 | 0.035 | 0.006 | -0.044 | 0.082 | 0.035
23 | RNASEH2A (UniProt O75792) | -0.062 | -0.075 | 0.068 | 0.061 | -0.002 | -0.061 | -0.118 | 0.013 | -0.019 | -0.394 (active)
24 | SESN2 (UniProt P58004) | -0.244 | -0.522 (active) | 0.165 | 0.083 | 0.061 | -0.292 | 0.115 | -0.081 | 0.015 | -0.247
25 | SASH1 (UniProt O94885) | -0.136 | -0.308 (active) | 0.044 | -0.075 | -0.012 | 0.027 | 0.042 | 0.044 | 0.054 | -0.29
26 | RPL38 (UniProt P63173) | 0.076 | 0.187 | 0.033 | -0.062 | -0.022 | -0.03 | -0.02 | -0.012 | -0.004 | 0.052
27 | RPS6KA2 isoform 2 (UniProt Q15349) | -0.136 | -0.179 | 0.034 | 0.041 | 0.133 | -0.126 | 0.025 | 0.072 | -0.038 | -0.313
28 | RPS5 (UniProt P46782) | 0.103 | 0.337 | 0.065 | -0.079 | 0.025 | 0.059 | -0.036 | -0.073 | 0.089 | 0.044
29 | RGS10 (UniProt O43665) | -0.097 | -0.205 (active) | -0.043 | 0.101 | -0.025 | 0.011 | 0.078 | 0.011 | -0.111 | -0.016
30 | SEC23IP (UniProt Q9Y6Y8) | -0.069 | -0.005 | 0.032 | -0.009 | -0.101 | -0.057 | 0.012 | 0.289 | -0.008 | -0.133
